Holding throughout (assay): DAPPL (digital affinity profiling via proximity ligation, sequencing); 10 mM Tris-HCl pH 7.5, 50 mM NaCl, 1 mM DTT, 4% glycerol, room temperature, 30 min; GST-TFs on glutathione beads, 16-mer random dsDNA library, 0.1% formaldehyde crosslink after washing; high values mean tight binding
One test concerns the target T1, FLI1 (Homo sapiens, UniProt Q01543 1-452).
T1 sequence: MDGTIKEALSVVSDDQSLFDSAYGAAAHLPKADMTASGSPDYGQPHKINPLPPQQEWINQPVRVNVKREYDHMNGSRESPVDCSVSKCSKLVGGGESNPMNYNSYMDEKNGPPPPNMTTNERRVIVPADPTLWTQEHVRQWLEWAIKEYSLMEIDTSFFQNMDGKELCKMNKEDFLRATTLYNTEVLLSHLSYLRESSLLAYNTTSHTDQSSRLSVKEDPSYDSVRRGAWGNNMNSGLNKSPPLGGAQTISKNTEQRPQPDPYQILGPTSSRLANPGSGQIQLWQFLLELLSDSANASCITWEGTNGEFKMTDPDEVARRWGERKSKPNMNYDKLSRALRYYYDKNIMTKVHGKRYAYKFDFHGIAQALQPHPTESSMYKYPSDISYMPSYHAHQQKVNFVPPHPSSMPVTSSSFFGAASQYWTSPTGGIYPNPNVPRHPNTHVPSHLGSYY
To be noted: protein: recombinant; tags: N-terminal GST; dsDNA, one strand shown. The procedure, abridged: (§1)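 Pools were built from human transcription factors expressed in yeast as GST fusions, captured on glutathione beads and DNA-barcoded, along with a tag-only sample. Incubation with 200 nmole of a 16-mer random double-stranded DNA library lasted 30 min at room temperature in Tris/NaCl/DTT/glycerol buffer, and was followed by washing, 0.1% formaldehyde crosslinking, proximity ligation, PCR amplification and Illumina NextSeq500 sequencing. Binding signal is the quotient of each hexamer's read frequency for a factor and its frequency for the tag-only sample.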

Another test deals with T2, ELK1 (Homo sapiens, UniProt P19419 1-428).
T2 sequence: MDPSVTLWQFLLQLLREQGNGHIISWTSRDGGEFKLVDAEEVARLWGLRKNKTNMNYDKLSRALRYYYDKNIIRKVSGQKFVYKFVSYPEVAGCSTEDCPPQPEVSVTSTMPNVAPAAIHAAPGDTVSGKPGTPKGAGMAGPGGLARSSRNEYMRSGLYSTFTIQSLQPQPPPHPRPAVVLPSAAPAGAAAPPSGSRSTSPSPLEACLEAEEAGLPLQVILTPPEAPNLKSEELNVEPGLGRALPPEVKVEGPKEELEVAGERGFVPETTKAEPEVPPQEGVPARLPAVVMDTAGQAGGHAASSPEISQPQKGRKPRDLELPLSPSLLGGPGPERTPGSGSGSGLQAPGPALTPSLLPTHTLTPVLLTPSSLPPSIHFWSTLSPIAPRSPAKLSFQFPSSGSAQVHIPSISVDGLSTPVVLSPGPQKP
Particulars: protein: recombinant; tags: N-terminal GST; dsDNA, one strand shown. The gist of the method:
as §1

The target of the next test is T3, GABPA (Homo sapiens, UniProt Q06546 1-454).
T3 sequence: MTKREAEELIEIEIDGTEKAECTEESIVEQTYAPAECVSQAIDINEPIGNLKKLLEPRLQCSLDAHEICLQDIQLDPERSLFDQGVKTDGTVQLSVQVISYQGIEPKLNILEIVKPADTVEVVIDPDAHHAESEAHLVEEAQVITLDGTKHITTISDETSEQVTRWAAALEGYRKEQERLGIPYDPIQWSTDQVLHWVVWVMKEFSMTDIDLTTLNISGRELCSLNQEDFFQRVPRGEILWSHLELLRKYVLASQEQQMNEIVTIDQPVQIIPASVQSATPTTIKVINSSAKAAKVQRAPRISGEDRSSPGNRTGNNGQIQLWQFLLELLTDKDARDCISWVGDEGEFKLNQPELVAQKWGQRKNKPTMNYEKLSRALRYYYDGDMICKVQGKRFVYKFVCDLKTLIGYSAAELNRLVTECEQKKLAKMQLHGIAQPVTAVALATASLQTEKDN
Particulars: protein: recombinant; tags: N-terminal GST; dsDNA, one strand shown. The gist of the method: as §1

The next test addresses T4, ERG (Homo sapiens, UniProt P11308 1-479).
T4 sequence: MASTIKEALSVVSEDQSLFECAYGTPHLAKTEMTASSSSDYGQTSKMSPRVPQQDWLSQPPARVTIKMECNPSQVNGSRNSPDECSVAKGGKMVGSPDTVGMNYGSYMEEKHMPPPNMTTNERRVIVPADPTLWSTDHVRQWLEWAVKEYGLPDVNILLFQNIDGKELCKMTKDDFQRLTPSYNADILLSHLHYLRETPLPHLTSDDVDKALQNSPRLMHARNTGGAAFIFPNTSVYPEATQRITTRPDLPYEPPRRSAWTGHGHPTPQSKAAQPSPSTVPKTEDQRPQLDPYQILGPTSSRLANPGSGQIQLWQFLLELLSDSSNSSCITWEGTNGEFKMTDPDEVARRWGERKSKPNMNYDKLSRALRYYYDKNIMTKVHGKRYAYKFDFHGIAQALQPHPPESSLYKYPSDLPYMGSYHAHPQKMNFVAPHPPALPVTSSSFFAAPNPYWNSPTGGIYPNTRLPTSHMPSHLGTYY
Particulars: protein: recombinant; tags: N-terminal GST; dsDNA, one strand shown. The gist of the method:
as §1

The target of the next test is ELF1 (Homo sapiens, UniProt P32519 1-619). To be noted: protein: recombinant; tags: N-terminal GST; dsDNA, one strand shown. The gist of the method: as §1
The target of the next test is T5, EHF (Homo sapiens, UniProt Q9NZC4 1-300).
T5 sequence: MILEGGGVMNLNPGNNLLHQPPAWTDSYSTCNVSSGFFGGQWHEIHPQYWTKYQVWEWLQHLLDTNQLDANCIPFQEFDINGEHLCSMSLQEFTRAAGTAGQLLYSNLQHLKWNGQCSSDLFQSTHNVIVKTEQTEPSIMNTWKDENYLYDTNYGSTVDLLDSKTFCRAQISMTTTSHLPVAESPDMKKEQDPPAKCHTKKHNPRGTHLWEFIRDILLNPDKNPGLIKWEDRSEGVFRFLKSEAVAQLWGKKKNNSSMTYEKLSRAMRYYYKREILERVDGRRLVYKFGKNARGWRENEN
Particulars: protein: recombinant; tags: N-terminal GST; dsDNA, one strand shown. The gist of the method:
as §1

Another test concerns the target SPI1 (Homo sapiens, UniProt P17947 1-270). Particulars: protein: recombinant; tags: N-terminal GST; dsDNA, one strand shown. The gist of the method: as §1
Another test has as its target SPIB (Homo sapiens, UniProt Q01892 1-262). To be noted: protein: recombinant; tags: N-terminal GST; dsDNA, one strand shown. The procedure, abridged:
as §1

The target of another test is T6, ELK3 (Homo sapiens, UniProt P41970 1-407).
T6 sequence: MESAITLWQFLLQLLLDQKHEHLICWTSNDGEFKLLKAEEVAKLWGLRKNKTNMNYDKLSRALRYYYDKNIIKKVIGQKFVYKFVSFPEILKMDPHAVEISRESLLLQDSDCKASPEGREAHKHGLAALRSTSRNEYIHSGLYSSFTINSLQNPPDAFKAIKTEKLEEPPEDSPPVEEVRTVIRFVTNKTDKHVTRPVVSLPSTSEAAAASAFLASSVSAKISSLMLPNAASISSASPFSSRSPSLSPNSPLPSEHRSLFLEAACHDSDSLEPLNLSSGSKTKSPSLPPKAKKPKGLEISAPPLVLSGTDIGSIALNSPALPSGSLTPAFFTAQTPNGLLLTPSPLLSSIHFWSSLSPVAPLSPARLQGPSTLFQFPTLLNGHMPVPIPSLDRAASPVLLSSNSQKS
Particulars: protein: recombinant; tags: N-terminal GST; dsDNA, one strand shown. The procedure, abridged:
as §1

The target of another test is T7, FEV (Homo sapiens, UniProt Q99581 1-238).
T7 sequence: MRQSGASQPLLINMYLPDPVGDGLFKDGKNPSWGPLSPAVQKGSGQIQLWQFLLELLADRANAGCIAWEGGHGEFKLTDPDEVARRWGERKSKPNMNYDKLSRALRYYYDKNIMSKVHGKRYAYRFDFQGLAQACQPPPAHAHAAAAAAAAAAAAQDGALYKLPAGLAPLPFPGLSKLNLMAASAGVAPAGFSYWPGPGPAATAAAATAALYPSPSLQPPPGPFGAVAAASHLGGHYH
To be noted: protein: recombinant; tags: N-terminal GST; dsDNA, one strand shown. The gist of the method:
as §1

A further test concerns the target ETV5 (Homo sapiens, UniProt P41161 1-510). To be noted: protein: recombinant; tags: N-terminal GST; dsDNA, one strand shown. The procedure, abridged:
as §1

In a further test the target is HSF1 (Homo sapiens, UniProt Q00613 1-529). To be noted: protein: recombinant; tags: N-terminal GST; chain copies: 3; dsDNA, one strand shown. The procedure, abridged:
as §1

Another test deals with T8, SPIC (Homo sapiens, UniProt Q8N5J4 1-248).
T8 sequence: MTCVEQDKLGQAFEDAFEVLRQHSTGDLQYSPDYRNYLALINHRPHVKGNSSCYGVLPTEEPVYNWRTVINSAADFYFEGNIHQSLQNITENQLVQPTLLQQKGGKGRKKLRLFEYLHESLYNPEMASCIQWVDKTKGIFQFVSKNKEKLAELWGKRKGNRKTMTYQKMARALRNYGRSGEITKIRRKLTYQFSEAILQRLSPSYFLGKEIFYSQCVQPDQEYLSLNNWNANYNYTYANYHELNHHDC
To be noted: protein: recombinant; tags: N-terminal GST; dsDNA, one strand shown. The procedure, abridged: as §1

Another test has as its target ELF4 (Homo sapiens, UniProt Q99607 1-663). Particulars: protein: recombinant; tags: N-terminal GST; dsDNA, one strand shown. The gist of the method: as §1
The next test concerns the target T9, ELK4 (Homo sapiens, UniProt P28324-2 1-405).
T9 sequence: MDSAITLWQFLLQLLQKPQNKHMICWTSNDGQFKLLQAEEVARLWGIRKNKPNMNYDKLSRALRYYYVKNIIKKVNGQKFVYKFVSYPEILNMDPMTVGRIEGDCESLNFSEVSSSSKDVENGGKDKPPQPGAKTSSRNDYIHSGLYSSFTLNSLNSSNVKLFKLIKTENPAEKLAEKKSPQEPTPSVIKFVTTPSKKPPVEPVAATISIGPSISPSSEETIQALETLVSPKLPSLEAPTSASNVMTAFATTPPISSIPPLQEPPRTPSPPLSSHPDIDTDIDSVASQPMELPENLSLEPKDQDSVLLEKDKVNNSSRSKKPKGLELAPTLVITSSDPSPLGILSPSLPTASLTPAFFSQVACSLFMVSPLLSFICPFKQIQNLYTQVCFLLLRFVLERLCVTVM
Particulars: protein: recombinant; tags: N-terminal GST; dsDNA, one strand shown. The procedure, abridged:
as §1

The target of the next test is T10, ETV2 (Homo sapiens, UniProt O00321 1-342).
T10 sequence: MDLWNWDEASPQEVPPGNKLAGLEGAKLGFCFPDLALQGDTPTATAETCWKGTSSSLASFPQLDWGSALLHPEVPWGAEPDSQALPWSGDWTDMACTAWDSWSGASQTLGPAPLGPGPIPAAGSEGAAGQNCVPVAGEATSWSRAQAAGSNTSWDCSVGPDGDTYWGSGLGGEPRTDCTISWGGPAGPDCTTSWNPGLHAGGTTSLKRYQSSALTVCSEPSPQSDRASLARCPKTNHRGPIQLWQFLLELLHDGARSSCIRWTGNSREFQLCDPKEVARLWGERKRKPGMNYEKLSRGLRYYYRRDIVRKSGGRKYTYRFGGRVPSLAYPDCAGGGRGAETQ
Particulars: protein: recombinant; tags: N-terminal GST; dsDNA, one strand shown. The gist of the method: as §1

In the next test the target is T11, ELF3 (Homo sapiens, UniProt P78545 1-371).
T11 sequence: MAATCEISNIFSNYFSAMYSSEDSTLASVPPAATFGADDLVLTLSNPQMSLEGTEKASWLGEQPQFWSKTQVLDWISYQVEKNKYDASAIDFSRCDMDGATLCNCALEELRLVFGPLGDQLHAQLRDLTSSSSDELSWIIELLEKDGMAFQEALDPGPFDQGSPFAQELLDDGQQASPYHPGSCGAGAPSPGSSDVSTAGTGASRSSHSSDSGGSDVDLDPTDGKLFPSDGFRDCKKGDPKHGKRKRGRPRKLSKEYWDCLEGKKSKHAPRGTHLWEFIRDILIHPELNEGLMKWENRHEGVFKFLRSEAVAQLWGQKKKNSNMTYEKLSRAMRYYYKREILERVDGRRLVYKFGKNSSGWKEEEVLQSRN
To be noted: protein: recombinant; tags: N-terminal GST; dsDNA, one strand shown. The procedure, abridged:
as §1

The target in another test is CRX (Homo sapiens, UniProt O43186 1-299). To be noted: protein: recombinant; tags: N-terminal GST; dsDNA, one strand shown. The procedure, abridged: as §1
In the next test the target is ETV1 (Homo sapiens, UniProt P50549 1-477). To be noted: protein: recombinant; tags: N-terminal GST; dsDNA, one strand shown. The gist of the method: as §1
Sequence of ETV1 (P50549 whole entry): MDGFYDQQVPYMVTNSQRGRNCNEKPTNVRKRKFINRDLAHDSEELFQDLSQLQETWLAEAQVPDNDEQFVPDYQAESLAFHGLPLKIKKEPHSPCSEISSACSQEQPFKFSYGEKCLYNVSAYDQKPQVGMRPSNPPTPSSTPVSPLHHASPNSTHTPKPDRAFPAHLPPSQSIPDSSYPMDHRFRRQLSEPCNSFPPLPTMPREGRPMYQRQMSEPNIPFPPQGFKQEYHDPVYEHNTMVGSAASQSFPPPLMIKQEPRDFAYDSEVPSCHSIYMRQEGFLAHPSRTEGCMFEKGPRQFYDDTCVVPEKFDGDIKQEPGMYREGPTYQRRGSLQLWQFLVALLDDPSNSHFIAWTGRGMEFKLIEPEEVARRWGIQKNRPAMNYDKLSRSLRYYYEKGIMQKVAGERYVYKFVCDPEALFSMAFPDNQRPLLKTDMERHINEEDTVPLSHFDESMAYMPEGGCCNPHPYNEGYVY

Sequence of ELF1 (P32519 whole entry): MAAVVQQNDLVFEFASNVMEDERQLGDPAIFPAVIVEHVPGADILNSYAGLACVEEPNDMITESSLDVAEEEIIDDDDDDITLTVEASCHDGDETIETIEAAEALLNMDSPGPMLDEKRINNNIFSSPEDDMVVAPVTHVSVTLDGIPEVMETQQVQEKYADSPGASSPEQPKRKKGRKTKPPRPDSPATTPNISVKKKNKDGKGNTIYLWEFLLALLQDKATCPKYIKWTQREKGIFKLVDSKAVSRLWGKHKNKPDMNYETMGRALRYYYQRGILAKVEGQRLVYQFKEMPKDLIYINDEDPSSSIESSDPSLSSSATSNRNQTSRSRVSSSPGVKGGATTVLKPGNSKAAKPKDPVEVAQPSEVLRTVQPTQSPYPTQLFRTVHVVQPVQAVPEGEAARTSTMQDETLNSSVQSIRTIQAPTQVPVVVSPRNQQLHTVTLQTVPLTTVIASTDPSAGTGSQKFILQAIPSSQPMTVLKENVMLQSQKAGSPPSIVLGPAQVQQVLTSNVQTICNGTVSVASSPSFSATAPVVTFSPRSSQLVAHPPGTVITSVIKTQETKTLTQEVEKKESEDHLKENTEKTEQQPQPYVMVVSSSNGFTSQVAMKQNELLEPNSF
Sequence of SPIB (Q01892 whole entry): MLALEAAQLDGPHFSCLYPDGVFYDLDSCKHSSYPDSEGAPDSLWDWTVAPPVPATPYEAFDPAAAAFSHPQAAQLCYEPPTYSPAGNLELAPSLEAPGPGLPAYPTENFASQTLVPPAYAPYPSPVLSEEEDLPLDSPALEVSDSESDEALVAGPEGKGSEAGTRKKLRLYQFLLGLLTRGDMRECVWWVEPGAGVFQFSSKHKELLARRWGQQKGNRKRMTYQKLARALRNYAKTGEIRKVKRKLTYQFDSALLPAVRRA
Sequence of ETV5 (P41161 whole entry): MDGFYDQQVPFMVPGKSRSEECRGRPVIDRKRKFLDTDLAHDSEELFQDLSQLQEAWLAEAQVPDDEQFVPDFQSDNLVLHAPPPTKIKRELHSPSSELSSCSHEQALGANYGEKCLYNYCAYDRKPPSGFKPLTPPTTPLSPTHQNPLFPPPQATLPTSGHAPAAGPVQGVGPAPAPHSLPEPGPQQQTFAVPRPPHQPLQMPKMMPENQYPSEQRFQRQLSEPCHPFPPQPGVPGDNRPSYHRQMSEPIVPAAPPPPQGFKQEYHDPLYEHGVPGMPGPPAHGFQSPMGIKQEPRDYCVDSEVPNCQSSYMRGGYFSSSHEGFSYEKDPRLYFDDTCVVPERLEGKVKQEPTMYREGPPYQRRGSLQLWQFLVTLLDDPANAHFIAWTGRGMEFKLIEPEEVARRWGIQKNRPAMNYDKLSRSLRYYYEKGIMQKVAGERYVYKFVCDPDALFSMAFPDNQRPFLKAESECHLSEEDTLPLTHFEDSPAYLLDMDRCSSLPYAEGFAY
Sequence of CRX (O43186 whole entry): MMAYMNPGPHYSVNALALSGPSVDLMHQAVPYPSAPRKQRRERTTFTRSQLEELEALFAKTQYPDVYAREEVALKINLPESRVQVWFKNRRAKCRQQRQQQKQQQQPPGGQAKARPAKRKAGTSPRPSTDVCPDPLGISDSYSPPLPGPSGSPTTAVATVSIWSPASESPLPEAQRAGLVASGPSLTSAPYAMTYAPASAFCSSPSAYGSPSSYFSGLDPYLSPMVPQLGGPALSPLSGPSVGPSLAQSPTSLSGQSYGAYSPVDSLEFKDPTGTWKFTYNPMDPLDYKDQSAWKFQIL
Sequence of ELF4 (Q99607 whole entry): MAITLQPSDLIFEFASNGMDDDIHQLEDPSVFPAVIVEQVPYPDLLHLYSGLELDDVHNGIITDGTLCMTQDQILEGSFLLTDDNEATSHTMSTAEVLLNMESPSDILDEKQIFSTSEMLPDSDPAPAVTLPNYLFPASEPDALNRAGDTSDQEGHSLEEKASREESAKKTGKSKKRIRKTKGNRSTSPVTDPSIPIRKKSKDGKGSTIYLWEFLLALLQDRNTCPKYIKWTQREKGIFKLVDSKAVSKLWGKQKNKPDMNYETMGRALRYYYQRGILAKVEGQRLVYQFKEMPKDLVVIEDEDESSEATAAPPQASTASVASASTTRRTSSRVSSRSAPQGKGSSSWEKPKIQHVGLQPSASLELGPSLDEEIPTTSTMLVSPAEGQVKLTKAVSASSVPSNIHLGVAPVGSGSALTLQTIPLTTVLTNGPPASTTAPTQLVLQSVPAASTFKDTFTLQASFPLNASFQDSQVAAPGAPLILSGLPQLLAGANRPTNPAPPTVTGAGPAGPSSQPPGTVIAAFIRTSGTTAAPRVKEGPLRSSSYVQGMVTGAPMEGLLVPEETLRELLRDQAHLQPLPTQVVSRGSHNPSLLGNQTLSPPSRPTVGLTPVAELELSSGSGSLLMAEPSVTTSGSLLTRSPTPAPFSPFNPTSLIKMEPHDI
Sequence of HSF1 (Q00613 whole entry): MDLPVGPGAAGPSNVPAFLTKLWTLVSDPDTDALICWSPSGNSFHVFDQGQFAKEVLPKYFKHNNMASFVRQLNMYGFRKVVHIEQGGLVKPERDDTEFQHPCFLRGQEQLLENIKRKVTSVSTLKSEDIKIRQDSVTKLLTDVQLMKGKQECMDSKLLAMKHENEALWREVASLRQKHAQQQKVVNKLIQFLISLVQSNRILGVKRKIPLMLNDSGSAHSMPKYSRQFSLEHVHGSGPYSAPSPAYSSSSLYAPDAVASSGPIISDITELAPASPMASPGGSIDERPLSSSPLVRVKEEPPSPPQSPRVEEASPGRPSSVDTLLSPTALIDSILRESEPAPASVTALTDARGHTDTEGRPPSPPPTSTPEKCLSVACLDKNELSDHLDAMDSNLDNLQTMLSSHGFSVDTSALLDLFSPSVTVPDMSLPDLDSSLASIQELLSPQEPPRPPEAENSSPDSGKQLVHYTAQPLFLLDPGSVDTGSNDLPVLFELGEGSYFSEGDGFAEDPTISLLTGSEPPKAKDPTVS

Consider ATTATC, for which the binding signal in the test with FLI1 is 1.35 fold enrichment (6-mer frequency, TF over GST control); in the test with ELK1, 1.35 fold enrichment (6-mer frequency, TF over GST control); with GABPA, 1.34 fold enrichment (6-mer frequency, TF over GST control); with ERG, 1.32 fold enrichment (6-mer frequency, TF over GST control); in the test with ELF1 it was 1.29 fold enrichment (6-mer frequency, TF over GST control); with EHF, 1.28 fold enrichment (6-mer frequency, TF over GST control). For the same sequence, the binding signal was 1.35 fold enrichment (6-mer frequency, TF over GST control) with SPI1; 1.27 fold enrichment (6-mer frequency, TF over GST control) in the test with SPIB; 1.32 fold enrichment (6-mer frequency, TF over GST control) with ELK3; 1.29 fold enrichment (6-mer frequency, TF over GST control) in the test with FEV; 1.26 fold enrichment (6-mer frequency, TF over GST control) in the test with ETV5; 2.51 fold enrichment (6-mer frequency, TF over GST control) in the test with HSF1. Besides, the binding signal is 1.34 fold enrichment (6-mer frequency, TF over GST control) in the test with SPIC; 1.32 fold enrichment (6-mer frequency, TF over GST control) in the test with ELF4; 1.39 fold enrichment (6-mer frequency, TF over GST control) with ELK4; 1.38 fold enrichment (6-mer frequency, TF over GST control) in the test with ETV2; 1.39 fold enrichment (6-mer frequency, TF over GST control) with ELF3; 3.86 fold enrichment (6-mer frequency, TF over GST control) with CRX. In addition, in the test with ETV1, the binding signal was 1.31 fold enrichment (6-mer frequency, TF over GST control).

Source of the values: paper PMC7862700, “An all-to-all approach to the identification of sequence-specific readers for epigenetic DNA modifications on cytosine”.
